99 molecules from PubChem BioAssay AID2599 (Sanford-Burnham Center for Chemical Genomics, 2010) can be followed below.

Each structure is given as a SMILES string. Among all 330,000 compounds or so, about 5,800 (1.8%) were called active. What follows is part of a selection rich in actives, with near analogues and random picks from the rest. Values without a mark were called inactive.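 Rule for the calls: active = inhibition above about 50% at the single tested dose (limit read from the data); inactive = the rest.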

This test deals with Sentrin-specific protease 6 (Homo sapiens) (UniProt Q9GZR1). Kind of test: SENP6 protease inhibitors, primary screen, biochemical, luminescence, uHTS (AID 2599).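 Note: plate controls were DMSO wells with enzyme for no effect and DMSO wells lacking enzyme for full effect.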 The following applies: Recombinant SENP6 catalytic domain, aminoluciferin luminescence; at 10 µM; active compounds read high.
Sequence of Sentrin-specific protease 6 (Homo sapiens) (Q9GZR1 628-1112 limits assumed): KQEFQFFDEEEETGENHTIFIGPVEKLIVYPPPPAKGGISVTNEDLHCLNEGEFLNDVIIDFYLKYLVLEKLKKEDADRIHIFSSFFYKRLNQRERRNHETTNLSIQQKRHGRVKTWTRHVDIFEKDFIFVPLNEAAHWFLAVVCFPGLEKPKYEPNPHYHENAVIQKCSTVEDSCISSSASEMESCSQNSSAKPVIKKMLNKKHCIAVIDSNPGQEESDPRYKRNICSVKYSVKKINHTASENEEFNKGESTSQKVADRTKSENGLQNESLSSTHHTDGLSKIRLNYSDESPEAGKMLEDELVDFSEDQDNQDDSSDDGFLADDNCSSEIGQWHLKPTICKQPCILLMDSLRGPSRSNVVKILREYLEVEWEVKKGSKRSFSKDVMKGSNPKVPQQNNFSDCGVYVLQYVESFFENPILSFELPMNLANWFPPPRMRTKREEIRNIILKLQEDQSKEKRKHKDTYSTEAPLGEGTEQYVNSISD
A word on the inhibition: it is the relative decrease from the control value, in per cent. With `CCc1ccc(N(C(=O)c2csnn2)C(C(=O)NC2CCCCC2)c2cccnc2)cc1` (centres undefined), the inhibition is -39%. Consider `COc1ccc(-c2cc3ccc(OCc4nn[nH]n4)cc3oc2=O)cc1`, for which the inhibition is 68.8% (active).

For the molecule `O=C(Nc1nnc(C2CC2)s1)c1cc(Cl)sc1Cl`, the inhibition is 4.15%. With `CC(C)Oc1ccc(CN2CCC(n3nccc3NC(=O)c3cccnc3)CC2)cc1`, the inhibition is 0.591%. In the case of `COc1ccc(-c2csc(Nc3ccccn3)n2)cc1`, the inhibition is 81.9% (active). Take `CC(C)=C(NC(=O)c1ccccc1)C(=O)N/N=C(\C)c1ccccc1O`: the inhibition is -21.8%.

Regarding `O=[N+]([O-])c1c(NCCO)cc(Sc2nc3ccccc3s2)c2nonc12`, the inhibition was 79.3% (active). Take `CCCc1ccc(-c2c(C)sc(NC(=O)c3ccnn3C)c2C#N)cc1`: the inhibition was -0.479%. Take `CC(C)n1c(NCc2c[nH]c3ccccc23)nc2ccccc21`: the inhibition is 9.71%. In the case of `S=C(Nc1cccc(Br)c1)N1CCn2cccc2C1c1cccnc1` (centres undefined), the inhibition is -5.73%. Under `Brc1ccc(-c2nnc(-c3ccccc3)o2)o1` stands 67.5% (active); under `CCn1nccc1C(=O)Nc1ccc(Cl)c(Cl)c1`, 76.6% (active); under `CC(=O)Nc1ccccc1NC(=O)c1cc(C)cc(C)c1`, 3.76%. Regarding `COc1ccc2occ(C(=O)c3ccc(N=C(C)N(C)C)cc3)c2c1`, the inhibition is 62.1% (active).

As for `O=C(Nc1ccccc1Cl)Nc1cccc2cccnc12`, the inhibition was 58.1% (active). As to `COc1cccc(C(=O)CC(=O)C(=O)Nc2ccc([N+](=O)[O-])cc2C)c1`, the inhibition is 3.79%. Consider `CC(C)n1cnc2c(NCc3ccccc3)cc(N[C@@H](CO)Cc3ccccc3)cc21`, for which the inhibition is 75.8% (active). Regarding `CC(=O)N1C(C)c2ccccc2C(C)(C)CC12CCCCC2` (centres undefined), the inhibition was 5.42%. Regarding `Cc1cc(NC(=O)COc2ccccc2C#N)no1`, the inhibition was 4.16%. Consider `Cn1cccc1C(=O)OCC(=O)c1ccc(Br)s1`, for which the inhibition is 80.6% (active).

Turning to `Cc1ccccc1C(OCCN(C)C)C1CCCCC1` (centres undefined), the inhibition is -10.8%. In the case of `O=C(NCCS(=O)(=O)N1CCN(c2ccccc2)CC1)c1ccco1` it was 6.25%; in that of `Oc1ccc(C2Nc3cccc4cccc(c34)N2)cc1`, 15.2%. In the case of `COc1ccc2oc(-c3cccc(NC(=O)CSc4ccc(Cl)cc4)c3)nc2c1` it was -0.568%. Take `COc1ccc(C(=O)Nc2ccc3c(c2)OCO3)cc1OC`: the inhibition was 80.8% (active).

In the case of `COc1c(C=O)c(CCN(C)C(=O)c2ccc(F)cc2)cc2c1OCO2`, the inhibition was -13.8%. For `CC1CCN(C(=O)c2ccc(CSc3ccc(Cl)cc3)cc2)CC1`, the inhibition is 15.6%. For `CCN(CC)CCn1c(/N=C/c2cc(Br)ccc2O)nc2ccccc21`, the inhibition was 5.27%.

With `O=C(CN(c1ccc2c(c1)OCCO2)S(=O)(=O)c1ccccc1)Nc1ccc2c(c1)OCO2`, the inhibition is 12.2%. Turning to `CCOC(=O)N1CCN(c2cc(C)c([N+](=O)[O-])cc2F)CC1`, the inhibition is -3.66%. For the molecule `CCn1c(SCC(=O)NNC(=O)c2ccc(OC)cc2)nnc1C(C)C`, the inhibition is -13.3%.

On to `C=CCC[C@H](Cc1ccc(F)cc1)C(=O)OC[C@H](C)NC(=O)[C@H](CC=C)CC(=O)N(CCO)Cc1ccccc1`, for which the inhibition was -7.07%. Consider `Cn1c(=O)c(=O)n(C)c2cc(S(=O)(=O)NCCN3CCN(c4ccccc4F)CC3)ccc21`, for which the inhibition is -19.5%. With `CN1C(=O)c2cccc3c(N)ccc(c23)C1=O`, the inhibition is -16.2%. Take `Cc1ccc(Nc2ncnc3c2cnn3C)c(C)c1`: the inhibition is 14.7%.

For the molecule `Cc1cc(NC(=O)COc2ccc([N+](=O)[O-])cc2)no1`, the inhibition was -2.83%. As to `Cc1c(C(=O)Nc2ccccn2)oc2ccc(Br)cc12`, the inhibition is 56.3% (active). In the case of `CC(Sc1ccccc1F)C(=O)Nc1cccc(S(=O)(=O)N2CCOCC2)c1` (centres undefined), the inhibition was -4.45%. As to `Cn1c(-c2ccc(C(=O)c3ccccc3)s2)nc2ccccc21`, the inhibition was 68.7% (active). Turning to `Cc1cccc(NS(=O)(=O)c2ccc(C(=O)NCC(C)(C)N3CCOCC3)cc2)c1C`, the inhibition was 4.82%. Take `COc1cc(SC)ccc1C(=O)NNC(=O)C1COc2ccccc2O1` (centres undefined): the inhibition was -13.5%. Consider `Cc1onc(C(=O)Nc2ccc3c(c2)OCO3)c1[N+](=O)[O-]`, for which the inhibition was 0.864%. `Cc1ccc(NC(=O)C2CC2)cc1S(=O)(=O)N1CCOCC1`: the inhibition was -10.6%.

On to `CC(C)c1cc(C(=O)N/N=C/C(Br)=C/c2ccccc2)n[nH]1`, for which the inhibition is 2.83%. Take `CCn1c(=O)cc(SCC(=O)NCCC2=CCCCC2)c2ccccc21`: the inhibition was -1.94%. Turning to `Cc1ccc(C(=O)NNC2=Nc3cc([N+](=O)[O-])ccc3OC2)cc1`, the inhibition is -18.4%. `CSCCC(NC(=O)COc1ccccc1)C(=O)Nc1ccc(C)cc1` (centres undefined): the inhibition was -14.9%. Under `O=C(CN1CCN(c2cccc(Cl)c2)CC1)Nc1ccc(S(=O)(=O)N2CCOCC2)cc1` stands 5.09%; under `COc1ccc2[nH]c(C(=O)Nc3ccccc3Cl)cc2c1`, -36%. In the case of `CCOC(=O)c1cnc2[nH]c3ccccc3n2c1=O` it was 83% (active); in that of `COc1ccc(C2=NOC(COC(=O)c3ccc4ccccc4n3)C2)cc1` (centres undefined), -7.77%. As for `S=c1[nH]c(-c2cccs2)cn1-c1ccccc1`, the inhibition is -4.29%.

As to `COc1ccc(OC)c(S(=O)(=O)Nc2c(C)nn(C)c2C)c1`, the inhibition is -2.99%. Consider `CNC(=O)c1cc2c(ccc3ccccc32)oc1=N`, for which the inhibition is 6.2%. In the case of `c1ccc(-n2nc3ccccc3n2)cc1`, the inhibition is -28.4%.

For the molecule `N=c1c2c3c(sc2nc2n1CCCCC2)CCCC3`, the inhibition is 64.2% (active). Turning to `Cc1ccc(Cn2ccc(NC(=O)C3C4CCC(C4)C3C(=O)O)n2)cc1` (centres undefined), the inhibition is 13.1%.

In the case of `Cc1ccn2cc(-c3nonc3C)cc2c1`, the inhibition was 53.2% (active).

With `O=C(NCc1ccco1)C(c1ccncc1)N(C(=O)Cn1nnc2ccccc21)c1ccccc1` (centres undefined), the inhibition was -7.82%. In the case of `O=C(OCC(=O)N1CCN(c2ccccc2)CC1)c1ccc([N+](=O)[O-])s1` it was 49.4%; in that of `CN(Cc1ccccc1F)C(=O)C(Cc1ccccc1)NC(=O)c1ccccc1` (centres undefined), -9.94%; in that of `CCc1ccc(CN(C)C(=O)C2CCC(=O)N(Cc3cccc(OC)c3)C2)nc1` (centres undefined), -7.64%. As for `CC(NC(=O)C1CCC(CNc2c(N3CCOCC3)c(=O)c2=O)CC1)c1ccccc1` (centres undefined), the inhibition is -0.949%.

Regarding `C/C(=N\NC(=S)Nc1ccc(C)cc1)c1cc2ccccc2o1`, the inhibition is -7.73%. With `Cc1ccccc1Nc1nc(-c2cccnc2)cs1`, the inhibition is 47.4%. In the case of `O=C(c1ccc(S(=O)(=O)c2ccccc2)cc1)N1CCCCCC1`, the inhibition is -8.79%. For the molecule `Cc1noc(/C=C/c2ccco2)c1S(=O)(=O)N1CCC(C(=O)N2CCc3ccccc32)CC1`, the inhibition was -4.32%. Consider `O=C(Nc1c2c(nn1-c1cccc(Cl)c1)CS(=O)(=O)C2)c1cccs1`, for which the inhibition is -6.08%. Turning to `CCN(CC)c1ccc(/C=N/NC(=O)CNC(=O)c2cccs2)cc1`, the inhibition is -14.6%. As to `Cc1ccc(C(=O)Nc2ccc3c(c2)OCCO3)cc1S(=O)(=O)N1CCOCC1`, the inhibition was 7.66%. Regarding `CC(C)Cc1cc(C(=O)NCCc2ccccc2)no1`, the inhibition was 13%.

As for `CN(C)c1cc(-c2ccc(F)cc2)oc(=O)c1Cl`, the inhibition is -8.53%. In the case of `CCn1nc(C)c(CN2CCN(Cc3ccc(OC)c(C)c3C)C(CCO)C2)c1C` (centres undefined) it was -13.1%. `O=C(Nc1ccc2c(c1)OCCO2)c1ccoc1`: the inhibition is -9.58%.

As for `OCC[C@H]1C[C@H](O)[C@@H](O)[C@]2(CCCCO2)O1`, the inhibition was -7.27%. Take `O=C(Oc1ccc(-c2nc(-c3ccccn3)no2)cc1)c1ccccc1`: the inhibition was 97.9% (active).

For the molecule `CC(C)n1cnc2c(NCc3ccccc3)cc(OCC3CCN(C)CC3)cc21`, the inhibition was 77.9% (active). As for `Cc1cc(C)c(NC(=O)CN2CCOCCOCCOCCOCC2)c(C)c1`, the inhibition is -4.6%. As to `O=C1CSc2ccc(C(=O)NCc3ccccn3)cc2N1`, the inhibition is 0.274%. With `O=C(CSc1ccccn1)Nc1nc2c(ccc3ccccc32)s1`, the inhibition is -10.2%. Take `COc1cc(N=Cc2c(O)c3ccccc3oc2=O)c(OC)cc1Cl`: the inhibition was -7.87%. Regarding `COc1ccc(S(=O)(=O)NCC(=O)NC2CC2)cc1OC`, the inhibition is -8.69%. For the molecule `O=C(Nc1ccc(Cl)cn1)c1ccc2c(c1)OCCO2`, the inhibition is 76.8% (active).

Regarding `OC(c1nnc(-c2ccccc2)o1)c1cccs1` (centres undefined), the inhibition is -10.9%.

In the case of `O=C(CCNC(=O)c1ccccc1Cl)NCc1ccco1`, the inhibition is -14.5%. Consider `COc1cccc(Nc2nc(N)c([N+](=O)[O-])c(NCc3ccco3)n2)c1`, for which the inhibition is -15.6%. Under `O=C(O)CS/C(=C\c1ccc(F)cc1)c1nc2ccccc2s1` stands -11.1%; under `CN(CC(=O)Nc1ccc(Cl)cc1)C(=O)c1ccc(COc2ccccc2)cc1`, 18.3%. For the molecule `CCCCN(C(=O)COc1ccc(NC(C)=O)cc1)C1CCS(=O)(=O)C1` (centres undefined), the inhibition was -10.3%. `Cc1ccc2c(c1)N(CC(=O)N(Cc1ccccn1)Cc1ccco1)C(=O)C(C(C)C)O2` (centres undefined): the inhibition is -1.99%. Under `Cc1nc(NC(=O)c2ccc3c(c2)OCCO3)ccc1Br` stands 70.9% (active); under `C/C(=N\NC(=O)CSc1nc2ccccc2c(=O)n1-c1ccccc1C)c1cccs1`, 6.68%; under `N/C(=N\OC(=O)c1ccc2c(c1)OCO2)c1ccc(Br)cc1`, 46%. On to `Nc1ccc(-c2nnc(-c3ccccc3)o2)cc1`, for which the inhibition was 61.5% (active). In the case of `CCc1ccc(Oc2coc3cc(O)ccc3c2=O)cc1` it was 14%; in that of `Cc1ccc(C)c(S(=O)(=O)N2CCN(C(=O)Nc3ccccc3)CC2)c1`, -12.7%; in that of `COc1ccc(/C=N/NC(=O)c2cc(-c3cccc(C)c3)nc3ccccc23)cc1O`, 4.88%.

As to `Oc1ccccc1-c1cc(-c2ccc(Cl)cc2)n[nH]1`, the inhibition is 89.2% (active).

As to `COCc1nnc(NC(=O)c2ccc3c(c2)OCO3)s1`, the inhibition is 13.6%.
